Laboratory results published in PubChem BioAssay AID720488 (Milwaukee Institute for Drug Discovery, 2013).
The whole screen tested about 16,000 compounds, of which about 960 (6%) were called active.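 Rule for the calls: active = compound fluorescence over control fluorescence at most 0.8, a quencher, or at least a set upper limit, an enhancer; inactive = ratio between 0.8 and the set upper limit.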 For the sample, actives were picked, then their nearest neighbours and some compounds at random.

Assay: fluorescence interference in NS3h DNA assay – biochemical, ChemBridge library, Cy5 readout, artefact control for HCV NS3 helicase inhibitor project (AID 720488)
Conditions: Cy5-dT15 DNA with NS3h, at 100 µM, actives lie on both sides, signal over control mean, under 1 quenches

Fluorescence interference ratio, inactive:
COc1ccccc1NC(=O)c1cc(Nc2ccccc2)nc2ccccc12 1.05
CC(=O)CC(=O)Nc1ccc2c(c1)OCCO2 1.13
Cc1ccc(C(=O)Nc2ccc(Cl)cn2)cc1[N+](=O)[O-] 1.02
COc1ccc2occ(C(=O)c3ccc(N=C(C)N(C)C)cc3)c2c1 1.07
CCC1=NN(C(=O)c2cccc(Br)c2)C(O)(c2ccc(C)cc2)C1 (stereo not given) 0.942
COc1cc(/C=C2/SC(=S)NC2=O)ccc1OCCOCCOc1ccc(C)cc1 0.925
COCCOC(=O)c1c(C)oc2ccc(OCC(N)=O)cc12 1.05
O=C(CSc1nc2ccccc2o1)Nc1ccc2c(c1)OCO2 0.937
O=C1CC2c3ccccc3C1C1C(=O)N(c3ccc(Br)cc3)C(=O)C21 (stereo not given) 1.04
COc1ccccc1NC(=O)CN(c1cccc([N+](=O)[O-])c1)S(=O)(=O)c1ccccc1 0.943
Cc1cccc(OCC(=O)Nc2ccc(Cl)c(C(F)(F)F)c2)c1 1.07
COc1ccc2oc(=O)c(C(=O)O)cc2c1 1.08
CN(C)c1ccc(/C=C2/SC(=S)N(c3ccc(F)cc3)C2=O)cc1 1.06
Cc1ccc(N2C(=O)C3C4c5ccccc5C(C)(c5ccccc54)C3C2=O)cc1 (stereo not given) 0.929
COc1ccc(N(CC(=O)NCc2ccncc2)S(=O)(=O)c2ccc(C)cc2)cc1 0.919
Cc1cc(Nc2cccc(C(F)(F)F)c2)n2c(nc3ccccc32)c1C#N 1.06
COC(=O)C1=C(C)NC2=C(C(=O)c3ccccc32)C1c1cc2c(cc1Br)OCO2 (stereo not given) 1.02
COc1ccc(OC)c(S(=O)(=O)N2CCC(Cc3ccccc3)CC2)c1 0.968
CCOC(=O)c1ccccc1NC(=O)/C(=C/c1cccc([N+](=O)[O-])c1)NC(=O)c1ccccc1 1.01
NC(=O)NC(c1ccccc1)c1ccc(I)cc1 (stereo not given) 1.01
O=C(/C=C/c1cc2c(cc1Br)OCO2)c1ccc(Cl)cc1 1.06
COc1ccccc1OCC(=O)Nc1nc(-c2cccs2)c(NC(=O)c2ccccc2)s1 0.958
Cc1cc(C(N)=O)c(-c2ccccc2)o1 1.04
O=S(=O)(c1ccc(Br)c2ccccc12)N1CCOCC1 0.956
Cc1cc(C)c(NC(=O)C(=O)NCC(C)O)c(C)c1 (stereo not given) 1.01
CC(C)N1C(=O)/C(=C/c2ccc(O)cc2)SC1=S 0.867
O=C(Nc1nc2ccccc2s1)c1ccc2c(c1)OCO2 0.992
O=C(CN(c1ccc(Br)cc1)S(=O)(=O)c1ccccc1)NCC1CCCO1 (stereo not given) 1.03
Cc1nn(-c2ccc(I)cc2)c(C)c1-c1cccc([N+](=O)[O-])c1 0.947
C=CCOc1ccccc1C=C1C(=O)NC(=O)NC1=O 0.999
O=Cc1ccc(/C=C2/SC(=S)N(c3cccc(Cl)c3)C2=O)cc1 1.1
COc1ccc(C(=O)Nc2ccccc2)cc1NC(=O)C(C)Oc1ccccc1 (stereo not given) 0.898
COc1cc(/C=C2/C(=O)NC(=O)N(c3ccc(C)cc3)C2=O)ccc1OCCOc1ccc([N+](=O)[O-])cc1 0.823
CN1CCN(C(=O)c2cc3nc(-c4cccs4)cc(C(F)(F)F)n3n2)CC1 0.935
CCOC(=O)c1sc(NC(=O)c2ccc(OC)cc2)c(C(=O)OCC)c1C 1.02
CCOC(=O)c1sc(NC(=O)COc2ccc(C)cc2C)c(C(=O)OCC)c1C 0.985
O=C(Cc1ccc(Cl)cc1)Nc1nccs1 0.993
CS(=O)(=O)N(CC(=O)N1CCOCC1)c1ccccc1Cl 0.989
COc1cc(CN2CCN(Cc3cccc(F)c3)CC2)cc(OC)c1OC 1.09
COc1ccc(CCNc2cc(N3CCOCC3)ccc2[N+](=O)[O-])cc1OC 0.856
O=C1/C(=C\c2cccc(C(F)(F)F)c2)SC(=S)N1c1ccccc1 1.08
CC(C)CC(=O)Nc1cc(C(=O)O)cc(C(=O)O)c1 1.05
COc1cc(/C=C2/SC(=S)N(c3c(C)n(C)n(-c4ccccc4)c3=O)C2=O)c([N+](=O)[O-])cc1OC 0.991
O=C(c1ccc(S(=O)(=O)N2CCOCC2)cc1)N1CCN(c2ccccc2)CC1 0.907
COc1cccc(C2C(C(=O)Nc3ccccc3)=C(C)N=c3s/c(=C\c4c[nH]c5ccccc45)c(=O)n32)c1 (stereo not given) 1.04
CC(=O)Nc1ccc(NC(=S)NC(=O)/C=C/c2ccccc2)cc1 1.07
CCOc1ccc(C(=O)Nc2ccncc2)cc1 0.969
COc1ccc(C(=O)/C=C/Nc2ccc(S(=O)(=O)N=C(N)N)cc2)cc1OC 0.963
CCOc1ccccc1NC(=O)Cc1ccccc1 1.03
Cc1ccc(NCC(O)COc2ccc(OCC(O)CNc3ccc(C)cc3C)cc2)c(C)c1 (stereo not given) 1.06
Cc1ccc(C2Nc3ccccc3C(=O)N2c2ccccc2)cc1 (stereo not given) 0.912
CCOC(=O)C1CCN(C(=O)Nc2ccc(Cl)cc2)CC1 1.01
CCC(=O)CC(O)(c1ccccc1)C(F)(F)F (stereo not given) 0.957
COC(=O)C1=C(C)N=c2s/c(=C/c3ccccc3OC(C)=O)c(=O)n2C1c1ccc(OC(C)=O)cc1 (stereo not given) 0.949
O=C(/C=N/O)NCCCNCc1ccccc1 1.03
CCC(=O)Nc1ccc(-c2nc3ccccc3o2)cc1 0.946
COc1ccc(S(=O)(=O)Nc2cc(Br)c(O)c(Br)c2)cc1 0.972
COc1ccccc1C(=O)N=Nc1c(O)n(C)c2ccccc12 1.03
COc1cc(NC(=O)c2ccc(Br)cc2)cc([N+](=O)[O-])c1 0.953
COC(=O)c1ccc(COc2ccc3c4c(c(=O)oc3c2)CCC4)cc1 0.926
CCCOc1ccc(C(=O)Nc2ccc(-c3nc4ccccc4o3)c(O)c2)cc1 1.03
Cc1cccc(NC(=O)COc2ccc3ccccc3c2)c1C 1.12
Cc1cc(C)c(C(O)=Cc2nc3ccccc3[nH]c2=O)c(C)c1 1.05
O=C(Nc1ccc2oc(-c3cccc(Cl)c3Cl)nc2c1)c1ccccc1[N+](=O)[O-] 1.11
COc1ccc(OC)c(N2C(=O)NC(=O)C(=Cc3ccc(C)o3)C2=O)c1 1.1
COc1ccc(C(=O)Nc2ncc([N+](=O)[O-])s2)cc1OC 0.92
O=C(/C=C/c1ccc(F)cc1)Nc1cccc(Cl)c1Cl 1.01
COc1ccc(S(=O)(=O)N(CCc2ccccc2)CC(=O)Nc2ccccc2F)cc1 1
COc1ccc(/C=C2\C(=O)NC(=S)N(c3ccc(Br)cc3)C2=O)cc1 1.05
Nc1ccc(Sc2ccccc2[N+](=O)[O-])cc1 0.899
Cc1ccc(-c2cc(NC(=O)c3cccs3)n[nH]2)cc1 0.923
O=C(Nc1ccc(Br)cc1)c1ccc(S(=O)(=O)N2CCCC2)cc1 0.938
CC(C)(C)N1C(=O)NC(=O)C(=Cc2cccs2)C1=O 1.01
CS(=O)(=O)N(CC(=O)Nc1ccc(I)cc1)c1cccc(Cl)c1 0.92
COc1ccccc1/C=C1\SC(=S)N(CC(C)C)C1=O 0.946
CN1C(=O)/C(=C\c2ccccc2OCCOc2ccc(Br)cc2)SC1=S 1.14
CCOc1ccc(C(=O)Nc2cc3nn(-c4ccc(C)cc4)nc3cc2C)cc1[N+](=O)[O-] 1.04

Fluorescence interference ratio, active:
CCOc1ccccc1NC(=O)/C=C/c1ccc(Cl)cc1 1.34
CC1=NN(C(=O)c2ccc(Br)cc2)C(O)(c2ccccc2)C1 (stereo not given) 0.753
CC12OC3(CCCCC3)C(C)(OC13CCCCC3)O2 0.781
CCN(CC)c1ccc(/C=C2\C(=O)NC(=O)N(c3ccc(OC)cc3)C2=O)c(OC)c1 1.26
CCCOc1ccc(C(=O)Nc2ccc(N(CC)CC)cc2)cc1 1.28
S=C1NC(c2ccccc2)=NCN1c1ccc(Br)cc1 0.684
CN(C)/C=C(/Cl)C=C1C(=O)c2ccccc2C1=O 0.757
O=[N+]([O-])c1ccc(N2CCN(CCO)CC2)cc1NC(c1ccccc1)c1ccccc1 0.793
O=[N+]([O-])c1ccc(-c2ccc(I)cc2)cc1 0.706
CC1CCN(c2ccc([N+](=O)[O-])c(SCCO)c2)CC1 0.613
CCc1ccc2oc(-c3ccc(NC(=O)c4ccccc4[N+](=O)[O-])cc3)nc2c1 0.659
COc1cc(C(=O)N2CCC(Cc3ccccc3)CC2)c([N+](=O)[O-])cc1OC 0.65
COc1cc(C=C2C(=O)NC(=O)NC2=O)ccc1OCCOc1ccc([N+](=O)[O-])cc1 0.699
COCCCNC(=O)CN(c1ccc(OC)cc1OC)S(=O)(=O)c1ccc(C)cc1 1.23
CCOC(=O)c1c(-c2ccc(C)cc2C)csc1NC(=S)NC(=O)c1ccccc1 1.21
O=C(NC(=S)Nc1ccc(-c2nc3cc(Cl)ccc3o2)cc1)c1ccco1 2.04
COc1ccc(C(=O)Nc2nc3ccc(C)cc3s2)cc1Br 1.23
Cc1cccc(CN2CCN(S(C)(=O)=O)CC2)c1 0.788
